In PubChem BioAssay (Tox21):
Inconclusive results are not listed. A call without a number means that no potency is given here. A number with no mark means an inactive call. Activity calls are given as the source filed them. The call rests on the fitted dose curve; in most records, active means well fitted cell-killing curve with a large enough effect in the repeat runs; inconclusive means weak or mixed curves, or effect the other way; inactive means flat fitted curve, though single readings scatter.

test: qHTS assay to identify small molecule agonists of the sonic hedgehog signaling (Shh) pathway - cell viability counter screen (AID 1259366); conditions: NIH/3T3 Gli1-Luc viability, CellTiter-Fluor, 24 h; series mostly up to 92.4 µM; further: nearly all actives have a fitted effect of over 50% in size
From the text: National Center for Advancing Translational Sciences [NCATS]
NIH Chemical Genomics Center [NCGC]
U.S. Environmental Protection Agency [EPA]
National Institutes of Environmental Health Sciences [NIEHS]
National Toxicology Program [NTP]
U.S. Food and Drug Administration [FDA]
The sonic hedgehog (Shh) pathway is essential for normal embryonic development. Dysregulation of the Shh pathway can cause severe developmental defects in organs. Therefore chemicals that interfere with the pathway are potential developmental toxicants. A cell line designated 3T3Gli1-Luc (DMB/OARSA/CFSAN/FDA, Laurel, MD), a NIH/3T3 derived clone containing stably integrated Gli1-Luc reporter is used to detect chemical interference of the Shh pathway, by changes in the expression of the firefly Luc gene under the control of the Gli1 transcriptional response element. This cell line was used to screen Tox21 libraries for identifying and prioritizing the potential developmental toxicants that interfere Shh pathway. The cytotoxicity of the compounds was tested in parallel by measuring the cell viability using CellTiter-Fluor assay system (Promega, Madison, WI) in the same wells.
Tox21 Assay Protocol Summary:
3T3 Gli1-Luc cells were dispensed at 2,000 per well in 5uL of culture medium into white solid bottom 1536-well plates (Greiner Bio-One, Monroe, NC) using a Multidrop Combi (Thermo Scientific, Waltham, MA) dispenser. The assay plates were incubated at 37 C and 5% CO2 for 4hr, and then 23nL of compounds dissolved in DMSO and positive control were transferred using a Pintool station (Wako, San Diego, CA). The assay plates were incubated at 37C and 5% CO2 for 24hr. For viability read, after 23hr of compound treatment, 1uL of CellTiter-Fluor reagent (Promega Corporation, Madison, WI) was added to each well of the assay plates using Flying Reagent Dispenser (FRD, Aurora Discovery, San Diego, CA) and incubated the assay plates at 37C for 1hr. The fluorescence signal was quantified using a ViewLux plate reader (Perkin Elmer, Shelton, CT).

| SMILES | Potency | viability change, negative = cytotoxic |
| --- | --- | --- |
| O=S(O)CO | inactive | – |
| CCOC(=O)c1cccc(N)c1 | inactive | – |
| O=c1cc(-c2ccccc2)oc2ccccc12 | inactive | – |
| Cc1cccn2c(=O)c(-c3nnn[nH]3)cnc12 | – | 4.51% [at 19 µM] |
| c1ccc(CC2=NCCN2)cc1 | inactive | – |
| N[C@H](C(=O)O)c1ccc(O)cc1 | – | -2.17% [at 19 µM] |
| COc1ccccc1OCC(O)CN1CCN(CC(=O)Nc2c(C)cccc2C)CC1 (stereo not given) | inactive | – |
| COC(=O)CCSCCC(=O)OC | inactive | – |
| CCOC(C)(C)C | inactive | – |
| CC(=O)OCC(=O)[C@@]1(O)CCC2C3CCC4=CC(=O)CC[C@]4(C)C3[C@@H](O)C[C@@]21C (stereo not given in full) | inactive | – |
| C[C@@H]1CCN(C(=O)[C@H](CCCN=C(N)N)NS(=O)(=O)c2cccc3c2NC[C@H](C)C3)[C@@H](C(=O)O)C1 | inactive | – |
| CCCCC/C=C\CCC=O | inactive | – |
| CCCCCCCCCCCCCC=O | – | 5.21% [at 8.39 µM] |
| CC1(C)CO[C@@H](CC(=O)O)CN1 | inactive | – |
| CCCC(=O)O[C@]1(C(=O)CO)CC[C@H]2[C@@H]3CCC4=CC(=O)CC[C@]4(C)[C@H]3[C@@H](O)C[C@@]21C | inactive | – |
| NS(=O)(=O)c1cc2c(cc1Cl)NC(C1CC3C=CC1C3)NS2(=O)=O (stereo not given) | inactive | – |
| O=C(CCCN1CCN(c2ccccn2)CC1)c1ccc(F)cc1 | inactive | – |
| CCCCCCOC(=O)CCCCC(=O)OCCCCCC | inactive | – |
| CCO/C([O-])=N/c1c[n+](N2CCOCC2)no1 | inactive | – |
| FC(F)OC(Cl)C(F)(F)F (stereo not given) | inactive | – |

| SMILES | Potency | viability change, negative = cytotoxic |
| --- | --- | --- |
| CC(C)(C)c1nnc(NS(=O)(=O)c2ccccc2)s1 | inactive | – |
| FC1(F)C(F)(F)C(F)(F)C2(F)C(F)(F)C(F)(F)C(F)(F)C(F)(F)C2(F)C1(F)F (stereo not given) | inactive | – |
| CCCN(CCC)CCc1cccc2c1CC(=O)N2 | inactive | – |
| C[N+](C)(C)CCCCCC[N+](C)(C)C | inactive | – |
| O=C(O)CNC(=O)c1ccc([N+](=O)[O-])cc1 | inactive | – |
| COC(=O)[C@@H](N)Cc1ccc(O)c(O)c1 | inactive | – |
| Cc1cc2c(cc1S(N)(=O)=O)S(=O)(=O)CCC2 | inactive | – |
| Cc1cccc(C)c1NC(=O)C(C)N (stereo not given) | inactive | – |
| CCOC(=O)Nc1ccc(NCc2ccc(F)cc2)nc1N | inactive | – |
| N=C(N)c1ccc2cc(OC(=O)c3ccc(N=C(N)N)cc3)ccc2c1 | inactive | – |
| C[N+](C)(C)CC(O)CC(=O)[O-] (stereo not given) | inactive | – |
| Cc1ccc(=O)n(-c2ccccc2)c1 | inactive | – |
| NC(=O)c1cn(Cc2c(F)cccc2F)nn1 | inactive | – |
| N=C(N)c1ccccc1 | inactive | – |
| C/C=C(\C)C#N | inactive | – |
| C=C1CC[C@H]2C[C@@H]1C2(C)C | inactive | – |
| NC(=O)c1ccc(N)cc1 | inactive | – |
| OC[C@]1(O)OC[C@@H](O)[C@H](O)[C@@H]1O | inactive | – |
| Cc1c(O)cccc1O | inactive | – |
| C[C@H]1C[C@@H](O)CC(C)(C)C1 | inactive | – |
